For 64 molecules, outcome results are on record in PubChem BioAssay AID1259325 (C. David Weaver Laboratory, Vanderbilt University, 2017).

The structures appear in SMILES notation. Among all 63,000 compounds or so, about 30 (0.05%) were called active. No rule for the calls is given here. The list is a sample of the results.

G protein-activated inward rectifier potassium channel 2 (Homo sapiens), sequence (P48051 whole entry, looked up): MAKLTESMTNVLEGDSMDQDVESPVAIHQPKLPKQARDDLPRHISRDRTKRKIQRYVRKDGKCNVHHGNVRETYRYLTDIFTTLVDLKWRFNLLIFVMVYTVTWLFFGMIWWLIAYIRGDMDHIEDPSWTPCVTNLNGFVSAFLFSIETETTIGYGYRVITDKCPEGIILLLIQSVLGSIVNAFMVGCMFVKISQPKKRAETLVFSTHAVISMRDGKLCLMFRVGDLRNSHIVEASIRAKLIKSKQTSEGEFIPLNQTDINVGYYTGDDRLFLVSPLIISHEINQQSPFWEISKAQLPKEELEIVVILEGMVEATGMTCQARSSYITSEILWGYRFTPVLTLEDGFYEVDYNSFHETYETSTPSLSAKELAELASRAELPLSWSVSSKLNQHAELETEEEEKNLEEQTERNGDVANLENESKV

This assay has as its target G protein-activated inward rectifier potassium channel 2 (Homo sapiens) (UniProt P48051). The experiment in a line: opens human GIRK2 potassium channels (AID 1259325). The settings on record: HEK293-GIRK2 thallium flux, Thallos fluorescence, MPD.
As to `Cc1cc(NC(=O)c2ccc([N+](=O)[O-])o2)n(-c2nc3c(F)cccc3s2)n1`, the molecule was classed as inactive.
As for `O=C(Cc1csc(Nc2ccc(OC(F)(F)F)cc2)n1)NCc1ccncc1`, the molecule was classed as inactive.
On to `COC(=O)c1ccccc1NS(=O)(=O)c1ccc(N2C(=O)CCC2=O)cc1`, for which the molecule was called inactive.
Take `Cc1cc(C(=O)Nc2nc3c(C)ccc(Cl)c3s2)on1`: the molecule was called inactive.
Take `COc1ccc(CC(=O)NC2CC(O)C(CO)C2)cc1OC` (centres undefined): the outcome was inactive.
On to `Cc1cc(C)c(C)c(S(=O)(=O)N2CCC(S(C)(=O)=O)C2)c1C` (centres undefined), for which the molecule was called inactive.
`O=C(OC1CN(c2nc3c(Cl)cccc3s2)C1)c1ccc(=O)[nH]n1`: the molecule was called inactive.
For `O=C(c1ccc(OC(F)(F)F)cc1)N1CCC(CSC2=NCCS2)CC1` the value was “inactive”; for `COc1ccc(-c2csc(Cc3nc(-c4ccc(C(F)(F)F)cc4)no3)n2)cc1OC`, “inactive”.
For `COc1cc(C2c3c(oc4ccc(C)cc4c3=O)C(=O)N2CCO)cc(OC)c1OC` (centres undefined), the molecule was classed as inactive.
The entry for `Cc1oc2cc(OC(=O)N3CCOCC3)ccc2c(=O)c1-c1ccc(Br)cc1` is “inactive”; for `O=C(CSc1nc2ccccc2o1)N1CCN(c2cc(N3CCCCC3)ncn2)CC1` it is “inactive”.
Take `O=C(Nn1cnc2c(cnn2-c2ccccc2)c1=O)c1ccc(Cl)cc1Cl`: the molecule was called inactive.
For `O=C1/C(=C/c2cc(Br)cc3c2OCOC3)Oc2cc(OC(=O)N3CCOCC3)ccc21` the value was “inactive”; for `Cc1ccc(Nc2c(C(=O)N3CCOCC3)cnc3ccccc23)cc1C`, “inactive”; for `COc1ccc(NC(=O)CCc2csc(NC(=O)c3ccc[nH]c3=O)n2)cc1Cl`, “inactive”.
In the case of `COCCCn1c(C(=O)Nc2cccc(C)c2C)cc2c(=O)n(C)c(=O)n(C)c21`, the molecule was called inactive.
Regarding `COc1ccc(C2C(C(=O)Nc3ccccc3)=C(C)Nc3nc(C)nn32)cc1OC` (centres undefined), the molecule was classed as inactive.
The entry for `COc1ccccc1OCC#CCNC(=O)CSc1nc2ccccc2s1` is “inactive”; for `CCOc1ccccc1C(=O)Nc1ccc(C)c(N2CCCC2=O)c1` it is “inactive”.
For the molecule `COC(=O)c1ccc(S(=O)(=O)NCCC(O)c2cc(C)oc2C)cc1` (centres undefined), the molecule was classed as inactive.
Take `Cc1nnsc1C(=O)NCC1CCN(C(=O)c2ccoc2)CC1`: the molecule was called inactive.
For `CCC1CCCCN1C(=O)c1cnc2nc(C)ccc2c1Nc1ccc(S(C)(=O)=O)cc1` (centres undefined) the value was “inactive”.
In the case of `COc1ccc(NC(=O)c2cn(Cc3ccc(NC(=O)c4ccccc4F)cc3)cn2)cc1`, the molecule was called inactive.
For `CS(=O)(=O)N1CCc2nc(NC(=O)/C=C/c3ccccc3Cl)sc2C1` the value was “inactive”; for `C=C1C(=O)O[C@H](CCCCCCCC)C1C(=O)O` (some centres undefined), “inactive”; for `COc1cc(CN2CC(c3nc4ccc(C)cc4[nH]3)C2)cc(OC)c1`, “inactive”.
The entry for `COc1ccc(C(O)=C2C(=O)C(=O)N(c3cc(C)on3)C2c2ccc(C)cc2)cc1OC` (centres undefined) is “inactive”; for `COc1cc(OC)cc(C(=O)Nc2ccc(Cl)c3ncsc23)c1` it is “inactive”; for `Cc1ccc(=O)n(CC(=O)N2CCC(Cc3ccccc3)CC2)n1` it is “inactive”.
The entry for `O=S(=O)(c1cccc(Cl)c1Cl)N1CCN(c2ccc(-c3ccccc3)nn2)CC1` is “inactive”; for `O=C(C1CCN(c2ccc(-c3ccccc3)nn2)CC1)N1CCN(Cc2ccccc2)CC1` it is “inactive”; for `COc1ccc(N2CCN(CCCn3c(C)cn4c5c(=O)[nH]c(=O)n(C)c5nc34)CC2)cc1` it is “inactive”.
As to `O=C(O)CCC/C=C\C[C@@H]1[C@@H](/C=C/C(=O)COc2cccc(C(F)(F)F)c2)[C@H](O)C[C@@H]1O`, the molecule was classed as inactive.
Turning to `O=C(c1cc(-c2ccco2)[nH]n1)N1CC(c2nc(-c3ccc[nH]c3=O)no2)C1`, the result was inactive.
As to `COc1ccc(OCc2noc(CNC(=O)/C=C/c3cccs3)n2)cc1`, the molecule was called inactive.
Turning to `COc1ccc(OCc2noc(CNC(=O)c3ccc4nsnc4c3)n2)cc1`, the molecule was called inactive.
`CC1CCC(NC(=O)C2CCN(c3nc4c(-c5ccccc5F)csc4c(=O)[nH]3)CC2)CC1` (centres undefined): the result was inactive.
As for `Cc1ccc(C)c(NC(=O)CSc2ncnc3nc(N4CCc5ccccc5C4)sc23)c1`, the molecule was called inactive.
As for `O=C1NC(=NCCc2cccc(F)c2)S/C1=C\c1ccc2ncccc2c1`, the outcome was inactive.
In the case of `O=C(NCCC(O)c1cccc2ccccc12)Nc1ccccc1` (centres undefined), the molecule was called inactive.
For `O=C(Cc1ccccc1Cl)N1CCCC(c2nnc(-c3ccccc3F)s2)C1` (centres undefined) the value was “inactive”; for `CC(=O)Nc1nc2c(s1)CN(CC(=O)Nc1ccc(OC(F)(F)F)cc1)CC2`, “inactive”.
`CCOCCn1c(-n2nc(C)cc2C)nc2c1c(=O)n(Cc1ccccc1F)c(=O)n2C`: the molecule was classed as inactive.
For the molecule `CCOC(=O)C1CCc2sc(NC(=O)CCc3c(C)nn(C)c3C)nc21` (centres undefined), the result was inactive.
On to `O=S(=O)(/C=C/c1ccccc1)NCc1ccc(C(O)c2cccs2)s1` (centres undefined), for which the molecule was called inactive.
For `COC(=O)c1ccccc1NC(=O)Cn1nc2nc(N3CCCC(C)C3)ccn2c1=O` (centres undefined), the call was inactive.
`Cc1cccc(Cn2c(N3CCC(C(N)=O)CC3)nc3c2c(=O)[nH]c(=O)n3C)c1`: the call was inactive.
Regarding `CCCn1c(=O)c2cc(Cl)ccc2n2c(SCC(=O)Nc3ccc4c(c3)OCO4)nnc12`, the call was inactive.
For `O=C(NCc1ccc2c(c1)OCO2)C1CCN(c2ncnc3c2sc2ncccc23)CC1` the value was “inactive”; for `COc1ccc2c(=O)c3c(oc2c1)C(=O)N(CCCN(C)C)C3c1ccccc1` (centres undefined), “inactive”; for `CC(=O)Nc1cccc(C#Cc2cncnc2Nc2ccc(OCc3cccc(F)c3)c(Cl)c2)n1`, “inactive”.
Regarding `O=S(=O)(Cc1nc(-c2ccc(OCc3ccccc3)cc2)no1)c1ccccc1`, the call was inactive.
`O=C(NC1CCN(C(=O)c2cn(-c3ccc(Cl)cc3)nn2)CC1)C1CCCC1`: the result was inactive.
In the case of `COc1cccc(CSc2nc(C)c(CC(=O)Nc3cccc(Cl)c3C)c(=O)[nH]2)c1`, the call was inactive.
For the molecule `COc1cc(-c2nc(CSc3nc4ccccc4c(=O)n3C)c(C)o2)cc(OC)c1OC`, the result was inactive.
For `Cc1cn2c3c(=O)n(Cc4ccc(Br)cc4)c(=O)n(C)c3nc2n1CCCO`, the molecule was called inactive.
As for `COc1ccc(S(=O)(=O)Nc2cccc(N3CCCCC3=O)c2)cc1`, the outcome was inactive.
Take `C#CCn1c(COc2ccccc2OC)nc2ccccc21`: the molecule was classed as inactive.
With `O=C(CCSc1ccccc1)NCCCn1ncccc1=O`, the molecule was classed as inactive.
For `CC(O)C(O)(C(=O)OCc1ccccc1NC(=O)CCC(=O)O)C(C)O` (centres undefined), the molecule was classed as inactive.
For the molecule `O=C(Nc1cnoc1)c1ccc(OC(F)(F)F)cc1`, the result was inactive.
For `Cc1nc(-c2noc(-c3cccnc3)n2)cn1CC(=O)N1CCc2ccccc21` the value was “inactive”; for `O=C(Nc1cccc(F)c1)c1sccc1S(=O)(=O)N1CCN(c2ccccc2)CC1`, “inactive”.
